# According to PubChem BioAssay (Tox21):
# Values without a mark were called inactive. Active and inactive are the calls of the source. Calls come from the whole dose curve; as a rule, active = well fitted curve in the direction sought with a large enough effect in the repeat runs; inconclusive = weak or mixed curves; inactive = flat fitted curve, though single readings scatter.
# Assay: qHTS assay to test for compound auto fluorescence at 535 nm (green) in HEK293 cell free culture (AID 720682)
# Conditions: cell-free medium, green autofluorescence 485/535 nm, hits give high values; series mostly up to 91.3 µM
# Description: U.S. Tox21 Program National Center for Advancing Translational Sciences [NCATS] NIH Chemical Genomics Center [NCGC] U.S. Environmental Protection Agency [EPA] National Institutes of Environmental Health Sciences [NIEHS] National Toxicology Program [NTP] U.S. Food and Drug Administration [FDA] Tox21 Assay Overview: Compound auto fluorescence often interferes with screening of the compound library against various biological targets and signaling pathways. Some of these compounds may have fluorophoric properties. Such properties may interfere with the assay outputs resulting in false positives and/or negatives. To decrease such complications and ensure the compound activities are relevant in terms of biological response, the Tox21 10K compound library was screened for auto fluorescence. From the fluorophores used as reporter signals in our screening assays, the auto fluorescence equivalencies of compounds against three fluorophores have been evaluated: Triamterene, Fluorescein and Rose Bengal sodium for blue, green and red fluorescence, respectively. The fluorescence intensities were measured using Excitation/Emission wavelengths at 405/460nm, 485/535nm and 540/590nm for blue, green and red labels, respectively. This assay includes the green fluorescence data.
# Tox21 Assay Protocol Summary: 5 uL of culture medium (DMEM containing 10% FBS) per well was dispensed into black wall/clear bottom 1536-well plates using a Multidrop Combi Dispenser (ThermoFisher Scientific, Waltham, MA). After 23 nL compound or DMSO vehicle was transferred into assay plate by a pintool work station (Kalypsys, San Diego, CA), fluorescence intensities in the assay plates were measured by an Envision (PerkinElmer, Shelton, CT) plate reader using three labels for measuring blue, green and red fluorescence at […] 460, 535 and 590nm respectively.
# % is set by controls: 0 for no effect and ±100 for the full control effect.
Structure (SMILES),outcome,activity change
O=C(O)CNC(=O)CNC(=O)CNC(=O)CSC(=O)c1ccccc1,inactive,
CC(=O)O[Si](C)(OC(C)=O)OC(C)=O,inactive,
CNCCS(=O)(=O)O,inactive,
CN(C)CCCCl,inactive,
O=Cc1ccccc1Cl,inactive,
O=C1c2ccccc2C(=O)c2cc(Cl)ccc21,,-0.0107% [at 3.72 µM]
Cc1c(Cl)cccc1Cl,inactive,
C[C@H]1[C@@H](c2ccccc2)NC(=O)N1C,inactive,
CC12CCC(C1)C(C)(C)C2O (stereo not given),inactive,
O=C=NCC1CCCC(CN=C=O)C1 (stereo not given),inactive,
CN(C)CCN(C)CCO,inactive,
CCC(C)C(=O)OCCc1ccccc1 (stereo not given),inactive,
CO[Si](CCCn1c(=O)n(CCC[Si](OC)(OC)OC)c(=O)n(CCC[Si](OC)(OC)OC)c1=O)(OC)OC,inactive,
CC/C(C)=N\O[Si](C)(O/N=C(\C)CC)O/N=C(\C)CC,inactive,
O=C(Cn1ccnc1[N+](=O)[O-])NCc1ccccc1,inactive,
CCCC(=O)OCCC(C)CCC=C(C)C (stereo not given),inactive,
C=CC(=O)OCC1CCCO1 (stereo not given),inactive,
CC(CO)(CO)CO,inactive,
CO[C@@]1(NC(=O)Cc2cccs2)C(=O)N2C(C(=O)O)=C(COC(N)=O)CS[C@@H]21,inactive,
Cn1c(=O)c2[nH]c(Br)nc2n(C)c1=O,inactive,

Structure (SMILES),outcome,activity change
CC(C)c1ccc(C=O)cc1,inactive,
NCCOCCN,inactive,
O=NN(CCCl)C(=O)NC1CCCCC1,inactive,
CC1c2ccccc2CN1NC(=O)c1ccc(Cl)c(S(N)(=O)=O)c1 (stereo not given),inactive,
CCCCCCCCCCCCCBr,inactive,
CCC(=O)c1c(O)cc(O)cc1O,inactive,
Cc1c(N)cccc1Cl,inactive,
C=CCCCCCCCCC(=O)OCCCC,inactive,
CC(O)COC(C)(C)C (stereo not given),inactive,
Cc1ccc2c(c1)C(=O)c1ccccc1C2=O,inactive,
CCCSSCCC,inactive,
O=C(CCCCC(=O)Nc1c(I)cc(I)c(C(=O)O)c1I)Nc1c(I)cc(I)c(C(=O)O)c1I,inactive,
CC1(C)Cc2cccc(N)c2O1,inactive,
CC(=O)O[C@H]1C[C@@H]2CC[C@@]1(C)C2(C)C,inactive,
O=C(O)CONC(=O)c1ccccc1,inactive,
Cc1cc(C)c(C(=O)O)c(C)c1,inactive,
O=C(O)c1cc2ccccc2nc1C(=O)O,inactive,
CCCCCCCCCCCCCCCCCC#N,inactive,
N#Cc1ccccc1O,inactive,
C=CC(=O)CCCCC,inactive,
